# Results reported in PubChem BioAssay AID624496 (National Center for Advancing Translational Sciences (NCATS), 2012).
# Results filed as inconclusive are left out. Activity calls are given as the source filed them. Calls come from the whole dose curve; as a rule, active = well fitted inhibition curve with a large enough effect; inconclusive = small, poorly fitted or top-dose-only effect, or another doubt; inactive = no such curve, though single readings can be large or run the other way.
# Biological target: D(2) dopamine receptor (Homo sapiens) (UniProt P14416)
# Experiment: HTS Assay for Allosteric Antagonists of the Human D2 Dopamine Receptor: SAR in Primary Assay.
# Settings: HEK293 T-REx D2 cells, calcium flux, dopamine EC80 antagonism; activity, negative = inhibition: at 41.8 µM (top of the series) unless noted
# Excerpt: Dopamine receptors (DARs) are involved in the etiology and/or therapy of a number of neuropsychiatric and endocrine disorders. For instance, all receptor-based antiparkinsonian drugs work via stimulating the D2 DAR subtype whereas all FDA-approved antipsychotic agents are antagonists of this receptor. […] There are three different types of allosteric modulators that we are seeking, two of which will stimulate or augment receptor signaling, allosteric agonists and potentiators, while the third, allosteric antagonists, will attenuate receptor signaling. The present project is looking for compound antagonism after an EC80 addition of dopamine by tracking calcium flux in a […], inducible Hek293 Trex D2 cell line, which act through an allosteric site. NIH Chemical Genomics Center [NCGC] NIH Molecular Libraries Probe Centers Network [MLPCN] MLPCN Grant: NS064831 Assay Submitter (PI): David Sibley
# Freshly passaged cells are plated in 1536 well black, clear bottom plates at a density of 4000 cells/well in 3 ul of complete media containing 1x tetracycline inducer. After an overnight incubation at 30 deg C in 5% CO2, cells are loaded with 2 ul of the no wash Calcium Assay Kit (ABD Bioquest) and incubated at room temperature for 30 to 90 minutes. Agonist read: A 10 cycle (1 second/cycle) baseline measurement is taken and then the FDSS online 1536 pintool delivers 23 nl of compound library (as well as dopamine controls) to the plate. The plate is measured for kinetically at 1 cycle/sec for 180 seconds. Following the 180 second read, 1 ul of an EC80 (negative modulation assay) is delivered by an onboard pipette head. Measurements are taken kinetically for an additional 180 seconds.
# D(2) dopamine receptor (Homo sapiens), sequence (P14416 whole entry, looked up): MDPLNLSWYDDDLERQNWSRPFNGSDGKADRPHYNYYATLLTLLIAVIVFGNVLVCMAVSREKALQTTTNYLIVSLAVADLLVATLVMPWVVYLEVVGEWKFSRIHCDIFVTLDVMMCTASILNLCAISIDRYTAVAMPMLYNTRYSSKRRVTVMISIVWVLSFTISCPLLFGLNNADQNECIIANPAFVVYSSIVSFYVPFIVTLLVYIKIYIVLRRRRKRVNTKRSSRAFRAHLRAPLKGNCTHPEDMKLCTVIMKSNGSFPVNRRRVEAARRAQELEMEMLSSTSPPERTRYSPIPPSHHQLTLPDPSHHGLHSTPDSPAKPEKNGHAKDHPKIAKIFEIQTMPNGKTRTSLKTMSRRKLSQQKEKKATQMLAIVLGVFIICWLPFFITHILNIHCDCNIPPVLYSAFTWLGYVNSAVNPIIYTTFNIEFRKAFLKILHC
Structure (SMILES),Potency,"activity, negative = inhibition"
CCN1C(=O)c2ccccc2S(=O)c2ccc(C(=O)NCc3ccc(C#N)cc3)cc21 (stereo not given),141 nM (active),
CCN1C(=O)c2ccccc2S(=O)c2ccc(C(=O)Nc3ccc(OC)cc3)cc21 (stereo not given),887 nM (active),
CCN1C(=O)c2ccccc2[S@](=O)c2ccc(C(=O)NCc3ccc(F)cc3)cc21,353 nM (active),
CCN1C(=O)c2ccccc2S(=O)c2ccc(C(=O)NCc3ccc(OC)cc3)cc21 (stereo not given),88.7 nM (active),
CCN1C(=O)c2ccccc2S(=O)c2ccc(C(=O)NCc3ccc4c(c3)OCO4)cc21 (stereo not given),112 nM (active),
CN1C(=O)c2ccccc2S(=O)c2ccc(C(=O)NCCN3CCCCC3)cc21 (stereo not given),112 nM (active),
CCN1C(=O)c2ccccc2S(=O)c2ccc(C(=O)NCc3ccc(S(C)(=O)=O)cc3)cc21 (stereo not given),560 nM (active),
COc1ccc(CNC(=O)c2ccc3c(c2)N(Cc2ccccc2)C(=O)c2ccccc2S3=O)cc1 (stereo not given),88.7 nM (active),
CN1C(=O)c2ccccc2S(=O)c2ccc(C(=O)NCc3ccccn3)cc21 (stereo not given),223 nM (active),
CN1C(=O)c2ccccc2S(=O)c2ccc(C(=O)NCc3ccccc3)cc21 (stereo not given),560 nM (active),
CCN1C(=O)c2ccccc2[S@](=O)c2ccc(C(=O)N[C@H](C)c3ccc(Br)cc3)cc21,8870 nM (active),
CN1C(=O)c2ccccc2S(=O)c2ccc(C(=O)NCc3cccnc3)cc21 (stereo not given),,-114% [at 4.65 µM] (active)
CN1C(=O)c2ccccc2[S@](=O)c2ccc(C(=O)NCCN3CCCC3)cc21,4450 nM (active),
CCN1C(=O)c2ccccc2S(=O)c2ccc(C(=O)N(C)Cc3ccc(OC)cc3)cc21 (stereo not given),,-112% [at 4.65 µM]
COc1ccc(CNC(=O)c2ccc3c(c2)C(=O)c2ccccc2C3=O)cc1,,-113%
CN1C(=O)c2ccccc2S(=O)c2ccc(C(=O)NCCc3cccs3)cc21 (stereo not given),88.7 nM (active),
CCN1C(=O)c2ccccc2S(=O)c2ccc(C(=O)NCc3ccc(C(C)(C)C)cc3)cc21 (stereo not given),353 nM (active),
CCN1C(=O)c2ccccc2S(=O)c2ccc(C(=O)NCc3ccc(SC)cc3)cc21 (stereo not given),223 nM (active),
CCN1C(=O)c2ccccc2S(=O)c2ccc(C(=O)Nc3ccccc3)cc21 (stereo not given),141 nM (active),
CN1C(=O)c2ccccc2[S@](=O)c2ccc(C(=O)NCc3ccc(Br)cc3)cc21,70.5 nM (active),

Structure (SMILES),Potency,"activity, negative = inhibition"
CN1C(=O)c2ccccc2[S@](=O)c2ccc(C(=O)NCCc3cccs3)cc21,280 nM (active),
CCN1C(=O)c2ccccc2S(=O)c2ccc(C(=O)NC(C)c3ccccc3)cc21 (stereo not given),353 nM (active),
CCN1C(=O)c2ccccc2S(=O)c2ccc(C(=O)NCc3ccc(F)cc3)cc21 (stereo not given),705 nM (active),
COc1ccc(CNC(=O)c2cccc(N3C(=O)c4ccccc4C3=O)c2)cc1,,-114%
CN1C(=O)c2ccccc2[S@](=O)c2ccc(C(=O)NCc3ccc(Cl)cc3)cc21,445 nM (active),
CCN1C(=O)c2ccccc2S(=O)c2ccc(C(=O)NCc3ccc(C(F)(F)F)cc3)cc21 (stereo not given),141 nM (active),
CCN1C(=O)c2ccccc2Sc2ccc(C(=O)NCc3ccc(OC)cc3)cc21,887 nM (active),
CN1C(=O)c2ccccc2[S@@](=O)c2ccc(C(=O)NCCc3cccs3)cc21,88.7 nM (active),
CCN1C(=O)c2ccccc2S(=O)c2ccc(C(=O)OCc3ccc(OC)cc3)cc21 (stereo not given),inactive,
COc1ccc(NC(=O)c2ccc3c(c2)N(C)C(=O)c2ccccc2S3=O)cc1 (stereo not given),11200 nM (active),
CCN1C(=O)c2ccccc2[S@](=O)c2ccc(C(=O)NCc3ccc(C#N)cc3)cc21,223 nM (active),
CN1C(=O)c2ccccc2S(=O)c2ccc(C(=O)Nc3ccccc3)cc21 (stereo not given),280 nM (active),
CN1C(=O)c2ccccc2S(=O)c2ccc(C(=O)NCCN3CCCC3)cc21 (stereo not given),280 nM (active),
CCN1C(=O)c2ccccc2S(=O)c2ccc(NC(=O)Cc3ccc(F)cc3)cc21 (stereo not given),223 nM (active),
CCN1C(=O)c2ccccc2[S@](=O)c2ccc(C(=O)N[C@H](C)c3ccc4ccccc4c3)cc21,70.5 nM (active),
CCN1C(=O)c2ccccc2S(=O)c2ccc(C(=O)NCc3cc(OC)c(OC)c(OC)c3)cc21 (stereo not given),,23.4%
CCN1C(=O)c2ccccc2S(=O)(=O)c2ccc(C(=O)NCc3ccc(OC)cc3)cc21,,-113%
CCN1C(=O)c2ccccc2S(=O)c2ccc(C(=O)NCc3ccc(C)cc3)cc21 (stereo not given),,5.87% [at 4.65 µM]
CCN1C(=O)c2ccccc2[S@](=O)c2ccc(C(=O)NCc3ccc(OC)cc3)cc21,8870 nM (active),
COc1ccc(CNC(=O)c2ccc3c(c2)NC(=O)c2ccccc2S3=O)cc1 (stereo not given),141 nM (active),
